These results are taken from PMC11062922 (Nature Chemical Biology, 2023).

Each structure is given as a SMILES string. Like-named read-outs stand apart in the source and are kept apart here.

One test concerns the target Q6ZSR9 (human, UniProt Q6ZSR9). More on the design: species or system MV4-11 + K-562 + COLO205 + SK-N-BE2 + OVCAR-8. Particulars: read-out: apparent Kd, n = 1.
Another test deals with CLK1. Further details: species or system human, MV4-11 + K-562 + COLO205 + SK-N-BE2 + OVCAR-8. Particulars: read-out: apparent Kd; compound concentrations:100 nM and 1000 nM (sheet 'Samples'); n = 1.
The next test relates to CSNK2A1;CSNK2A3. More on the design: species or system human, MV4-11 + K-562 + COLO205 + SK-N-BE2 + OVCAR-8. The note with it: read-out: apparent Kd; compound concentrations:100 nM and 1000 nM (sheet 'Samples'); n = 1.
The next test deals with CSNK2A2. Further details: species or system human, MV4-11 + K-562 + COLO205 + SK-N-BE2 + OVCAR-8. The note with it: read-out: apparent Kd; compound concentrations:100 nM and 1000 nM (sheet 'Samples'); n = 1.
The subject of the next test is PTK6. More on the design: species or system human, MV4-11 + K-562 + COLO205 + SK-N-BE2 + OVCAR-8. Particulars: read-out: apparent Kd, n = 1.
A further test concerns YES1. Further details: species or system human, MV4-11 + K-562 + COLO205 + SK-N-BE2 + OVCAR-8. Particulars: read-out: apparent Kd, n = 1.
Another test has as its system ABL1. More on the design: species or system human, MV4-11 + K-562 + COLO205 + SK-N-BE2 + OVCAR-8. Particulars: read-out: apparent Kd, n = 1.
In a further test the test system is ABL2. More on the design: species or system human, MV4-11 + K-562 + COLO205 + SK-N-BE2 + OVCAR-8. The note with it: read-out: apparent Kd, n = 1.
A further test concerns BCR. Further details: species or system human, MV4-11 + K-562 + COLO205 + SK-N-BE2 + OVCAR-8. The note with it: read-out: apparent Kd, n = 1.
A further test concerns FRK. Further details: species or system human, MV4-11 + K-562 + COLO205 + SK-N-BE2 + OVCAR-8. Particulars: read-out: apparent Kd, compound concentrations: 100 nM and 1000 nM (sheet 'Samples'), n = 1.
In the next test the test system is FYN. Further details: species or system human, MV4-11 + K-562 + COLO205 + SK-N-BE2 + OVCAR-8. The note with it: read-out: apparent Kd, n = 1.
The next test concerns GAK. Further details: species or system human, MV4-11 + K-562 + COLO205 + SK-N-BE2 + OVCAR-8. The note with it: read-out: apparent Kd, n = 1.
A further test concerns HCK. More on the design: species or system human, MV4-11 + K-562 + COLO205 + SK-N-BE2 + OVCAR-8. The note with it: read-out: apparent Kd, compound concentrations: 100 nM and 1000 nM (sheet 'Samples'), n = 1.
For the next test, the system named is LCK. Further details: species or system human, MV4-11 + K-562 + COLO205 + SK-N-BE2 + OVCAR-8. The note with it: read-out: apparent Kd, n = 1.
The next test has as its system RIPK2. More on the design: species or system human, MV4-11 + K-562 + COLO205 + SK-N-BE2 + OVCAR-8. Particulars: read-out: apparent Kd, n = 1.
In another test the test system is RIPK3. More on the design: species or system human, MV4-11 + K-562 + COLO205 + SK-N-BE2 + OVCAR-8. Particulars: read-out: apparent Kd, n = 1.
For a further test, the system named is RET. More on the design: species or system human, MV4-11 + K-562 + COLO205 + SK-N-BE2 + OVCAR-8. Particulars: read-out: apparent Kd, compound concentrations: 100 nM and 1000 nM (sheet 'Samples'), n = 1.
The mark [1] stands for this setting: compound concentrations:100 nM and 1000 nM (sheet 'Samples').

Chain of Q6ZSR9 (Q6ZSR9 whole entry, looked up): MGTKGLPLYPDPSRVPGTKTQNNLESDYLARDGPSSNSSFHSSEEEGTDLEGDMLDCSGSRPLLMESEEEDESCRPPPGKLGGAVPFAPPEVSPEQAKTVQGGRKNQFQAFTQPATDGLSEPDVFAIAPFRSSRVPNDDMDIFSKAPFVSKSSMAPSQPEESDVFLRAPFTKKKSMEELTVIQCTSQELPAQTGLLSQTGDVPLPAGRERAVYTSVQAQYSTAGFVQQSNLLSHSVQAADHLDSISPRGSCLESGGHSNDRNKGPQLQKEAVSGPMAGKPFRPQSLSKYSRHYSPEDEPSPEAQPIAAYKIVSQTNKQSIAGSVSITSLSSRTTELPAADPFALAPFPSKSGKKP

Take `COc1cc2ncn(-c3cc(OCc4cccs4)c(C(N)=O)s3)c2cc1OC` [GSK312948A]: in the test with Q6ZSR9 (setting [1]), the potency estimated from few doses is 2250 nM.
Turning to `Nc1nc(N)c2nc(-c3ccccc3)[nH]c2n1` [SKF-12778], the potency estimated from few doses in the test with CLK1 is 1150 nM; with CSNK2A1;CSNK2A3, 1350 nM; with CSNK2A2, 1100 nM; with PTK6 (setting [1]), 1150 nM; with YES1 (setting [1]) it was 1040 nM.
In the case of `COc1cccc(-n2cnc3c(N/N=C/c4ccncc4)ncnc32)c1` [GW813360X], the potency estimated from few doses was 2030 nM in the test on ABL1 (compound concentrations: 100 nM and 1000 nM (sheet 'Samples'), CATDS: 0.132287686029187); 869 nM with ABL2 (compound concentrations: 100 nM and 1000 nM (sheet 'Samples'), CATDS: 0.19344614583088601); 659 nM in the test with BCR (compound concentrations: 100 nM and 1000 nM (sheet 'Samples'), CATDS: 0.226928346430948).
Regarding `CN1CCN(Cc2ccc(-c3ccc4c(Nc5ccc(Oc6ccccn6)cc5)ccnc4c3)o2)CC1` [GW567140X], the potency estimated from few doses was 147 nM in the test with ABL1 (compound concentrations: 100 nM and 1000 nM (sheet 'Samples'), CATDS: 9.3195013096343204E-2); 1260 nM with FRK (CATDS: 3.6217931786021701E-2); 675 nM with FYN (compound concentrations: 100 nM and 1000 nM (sheet 'Samples'), CATDS: 4.4615082678796297E-2); 1320 nM in the test with GAK (compound concentrations: 100 nM and 1000 nM (sheet 'Samples'), CATDS: 3.56871929379163E-2); 68.5 nM with HCK (CATDS: 0.15093661180131901); 557 nM in the test on LCK (compound concentrations: 100 nM and 1000 nM (sheet 'Samples'), CATDS: 4.8128660017474401E-2). Moreover, the potency estimated from few doses in the test on PTK6 (compound concentrations: 100 nM and 1000 nM (sheet 'Samples'), CATDS: 6.5275116077435802E-2) was 284 nM; with RIPK2 (compound concentrations: 100 nM and 1000 nM (sheet 'Samples'), CATDS: 0.141504972954966) it was 75.4 nM; in the test with RIPK3 (compound concentrations: 100 nM and 1000 nM (sheet 'Samples'), CATDS: 4.8755783013644902E-2) it was 540 nM; in the test on YES1 (compound concentrations: 100 nM and 1000 nM (sheet 'Samples'), CATDS: 6.0479326827192301E-2), 332 nM.
`CC(C)c1nc(-c2ccc(F)c(NS(=O)(=O)c3c(F)cccc3F)c2)c(-c2ccnc(Nc3ccc(N4CCOCC4)nc3)n2)s1` [GSK1804250A]: the potency estimated from few doses with ABL1 (setting [1]) is 970 nM; with ABL2 (setting [1]), 126 nM; with BCR (setting [1]) it was 954 nM; with FYN (setting [1]), 944 nM; in the test on GAK (setting [1]) it was 600 nM; with LCK (setting [1]) it was 342 nM. In addition, the potency estimated from few doses was 2130 nM in the test on RIPK3 (setting [1]) and 679 nM in the test on YES1 (setting [1]).
For `Nc1ncc(-c2cn[nH]c2)c2scc(-c3ccc4c(c3)CCN4C(=O)Cc3ccccc3)c12` [GSK2593067A], the potency estimated from few doses in the test with ABL1 (compound concentrations: 100 nM and 1000 nM (sheet 'Samples'), CATDS: 6.1234065339549101E-2) is 1560 nM; in the test with LCK (compound concentrations: 100 nM and 1000 nM (sheet 'Samples'), CATDS: 7.5344179504310702E-2), 841 nM; in the test on RIPK2 (compound concentrations: 100 nM and 1000 nM (sheet 'Samples'), CATDS: 7.5110526663463406E-2), 848 nM.
Turning to `CN1CCN(Cc2ccc(NC(=O)Nc3ccc(N(C)c4ccnc(Nc5ccc(CS(C)(=O)=O)cc5)n4)cc3)cc2)CC1.Cl` [GW827654A], the potency estimated from few doses in the test on ABL1 (compound concentrations: 100 nM and 1000 nM (sheet 'Samples'), CATDS: 3.4576588551286799E-2) is 1820 nM; in the test on ABL2 (compound concentrations: 100 nM and 1000 nM (sheet 'Samples'), CATDS: 5.6323659121428699E-2) it was 400 nM; with BCR (compound concentrations: 100 nM and 1000 nM (sheet 'Samples'), CATDS: 3.6645994259317798E-2), 1440 nM; with Q6ZSR9 (compound concentrations: 100 nM and 1000 nM (sheet 'Samples'), CATDS: 3.5510221653806698E-2), 1630 nM; with RET (CATDS: 0.30394920877794601) it was 22.8 nM.
Turning to `Fc1ccc(-c2c(-c3ccncc3)[nH]c3nccnc23)cc1` [RO1155697-000], the potency estimated from few doses with RIPK2 (setting [1]) is 828 nM.
As for `Cc1cc(O)cc(C)c1/C=C/c1cncc(-c2nn[nH]n2)c1.Cl` [GW441806A], the potency estimated from few doses in the test with ABL2 (compound concentrations: 100 nM and 1000 nM (sheet 'Samples'), CATDS: 4.9411968087492097E-2) was 1050 nM; in the test with HCK (CATDS: 5.4045361972082297E-2) it was 799 nM; in the test on PTK6 (compound concentrations: 100 nM and 1000 nM (sheet 'Samples'), CATDS: 5.1044813253260601E-2) it was 947 nM; in the test with RIPK2 (compound concentrations: 100 nM and 1000 nM (sheet 'Samples'), CATDS: 0.246510095033628) it was 18 nM; with RIPK3 (compound concentrations: 100 nM and 1000 nM (sheet 'Samples'), CATDS: 4.07522630784811E-2), 2090 nM.
Regarding `CN1CCc2ccc(Nc3nccc(-c4c(-c5cccc(NC(=O)c6c(F)cccc6F)c5)nc5ccccn45)n3)cc2C1.Cl` [GSK1010829B], the potency estimated from few doses in the test with ABL1 (compound concentrations: 100 nM and 1000 nM (sheet 'Samples'), CATDS: 3.3461879574950899E-2) is 1490 nM; in the test on ABL2 (compound concentrations: 100 nM and 1000 nM (sheet 'Samples'), CATDS: 5.23803591077244E-2) it was 515 nM; with FRK (CATDS: 4.3093308654231798E-2) it was 770 nM; with FYN (compound concentrations: 100 nM and 1000 nM (sheet 'Samples'), CATDS: 4.4096007495545798E-2), 732 nM; in the test on HCK (CATDS: 7.6691780637307694E-2), 270 nM; with LCK (compound concentrations: 100 nM and 1000 nM (sheet 'Samples'), CATDS: 0.10139412977774399), 180 nM. In addition, the potency estimated from few doses was 387 nM in the test on RET (CATDS: 6.1387367146580003E-2); 1110 nM with RIPK2 (compound concentrations: 100 nM and 1000 nM (sheet 'Samples'), CATDS: 3.7106800723599898E-2); 550 nM in the test with RIPK3 (compound concentrations: 100 nM and 1000 nM (sheet 'Samples'), CATDS: 5.0630244265372597E-2); 225 nM in the test on YES1 (compound concentrations: 100 nM and 1000 nM (sheet 'Samples'), CATDS: 8.6634925532114604E-2).
